A selection: hits, their analogues and other compounds. The true share with any hit is near 6.5%.
HCMV antiviral = blocks human cytomegalovirus replication | HFF cells, HCMV-luciferase reporter, 72 h; active compounds read low | activity change, negative = inhibition, % at 57.5 µM | 410,000 tested, 4.5% active | AID 1259415; in the data active means activity change below about -60%; inconclusive means no clear call, values can overlap the other calls; inactive means above about -39%
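Compounds were evaluated in HFFs infected with an HCMV luciferase reporter virus (MOI 1 PFU/cell). Luciferase in lysates collected 72 h post infection served as the replication measure.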
VACV Venus inh = inhibitors of vaccinia virus (Venus reporter); Vaccinia virus Venus reporter expression, fluorescence; Potency, µM (highest dose often 36.5 µM), most hits filed as inhibitors; 330,000 tested, 0.46% active; calls by dose curve; tested in A549 cells; further: nearly all actives have a fitted effect of over 30% in size
Marburg entry inh = inhibitors of Marburg virus binding or cell entry. Marburg virus pseudotyped entry inhibition, cell reporter. Potency, µM (titrated, usually from 37.8 µM), hits mostly inhibitors. 300,000 tested, 1.8% active; calls by dose curve; tested in HEK293 cells
Lassa entry inh = Lassa virus entry inhibition. Lassa virus pseudotype entry inhibition, cell reporter. Potency, µM (highest dose often 37.9 µM), hits mostly inhibitors. 300,000 tested, 1.2% active; calls by dose curve; tested in HEK293 cells; further: nearly all actives have a fitted effect of over 50% in size
FMDV inh = antivirals against foot and mouth disease virus; FMDV antiviral cell-based qHTS; Potency, µM (top dose mostly 57.9 µM), usual class: inhibitors; 410,000 tested, 1.2% active; calls by dose curve; tested in HEK293T cells; further: read-out not given here; nearly all actives have a fitted effect of over 45% in size
Vaccinia mCherry = inhibitors of vaccinia virus infection (mCherry reporter signal); Vaccinia virus mCherry reporter infection, fluorescence; Potency, µM (series often up to 36.5 µM), hits mostly inhibitors; 310,000 tested, 0.63% active; AID 720579; calls by dose curve; tested in A549 cells; further: nearly all actives have a fitted effect of over 35% in size
Numbers stand for hits; i = inactive; ? = inconclusive; nt = no result given.

SMILES	HCMV antiviral	VACV Venus inh	Marburg entry inh	Lassa entry inh	FMDV inh	Vaccinia mCherry
COc1ccc(Nc2nc(-c3ccncc3)nc3ccccc23)cc1	i	i	2.8µM	i	i	i
N[C@@H](Cn1ccc(=O)c(O)c1)C(=O)O	nt	nt	i	?	nt	nt
CC1CCc2c(sc3nc(-c4cc5ccccc5oc4=O)nc(Cl)c23)C1 (stereo not given)	i	i	i	i	i	i
CC(=O)c1ccc(N2CCN(C(=O)c3cc4c(s3)-c3ccccc3OC4)CC2)cc1	i	i	i	nt	?	i
CCc1cccc(C)c1NC(=S)N(CCOC)C(C)c1ccco1 (stereo not given)	-66	i	i	i	i	i
CCOC(=O)n1c(=O)oc2ccccc21	-96	i	i	i	i	i
Cc1[nH]n(-c2ccc(Br)cc2)c(=O)c1/C=N/NC(=O)c1ccccc1	-98	nt	nt	nt	i	nt
CC(C)=CCCC(C)=CCON=C1C[C@@H](O)[C@@H](O)[C@@H]2[C@H]3C(=O)N(c4cccc(Oc5ccccc5)c4)C(=O)[C@@H]3CC[C@H]12	nt	nt	i	nt	nt	nt
CCN(c1cc(C)cc(C)c1)S(=O)(=O)c1nnc(NC(=O)C(C)(C)C)s1	-67.2	nt	nt	nt	i	nt
O=C(c1ccc2c(c1)N(Cc1cccc(Cl)c1)C(=O)c1ccccc1S2(=O)=O)N1CCCCC1	-73	i	nt	?	i	i
FC(F)(F)c1ccc(CN2C[C@@H]3C(c4ccc(Cl)nc4)C4(c5ccccc5)CC3(C4)[C@H]2c2ccccc2)cc1 (stereo not given in full)	-65	?	nt	nt	i	?
COc1cc(C(=O)OCc2cc(=O)c(O)co2)ccc1OC(F)F	i	i	?	i	i	?
O=C(Nc1ccccc1)OCCOc1ccc(Br)cc1	i	nt	nt	nt	i	nt
COC(=O)c1cc2c([nH]c1=O)CC(c1ccccc1)CC2=O (stereo not given)	nt	i	nt	nt	nt	i
Cc1cc(N2CCCCCC2)nc(-c2ccccc2O)n1	i	i	?	?	i	nt
CCOc1ccccc1NC(=O)c1c(NC(=O)c2cccc(C)c2)sc2c1CCCC2	-85	i	nt	i	i	i
CCOC(=O)c1cnc2ccc(C)cc2c1NCCc1ccc(OC)c(OC)c1	i	i	?	i	i	i
CCN(CC)CCN(C)C(=O)c1ccc(-c2ccccc2)nc1N(C)C	nt	i	nt	nt	i	i
COc1ccc(Br)cc1C(C[N+](=O)[O-])c1c(N)n(C)c(=O)n(C)c1=O (stereo not given)	-100.1	nt	nt	nt	?	nt
COc1cccc(Nc2nccc3[nH]c(-c4ccc(F)c(F)c4)nc23)c1	i	nt	nt	nt	nt	nt
COCCNc1nc(NCc2ccccc2F)c2sccc2n1	?	i	nt	nt	?	i
CN(C(=O)c1ccco1)c1nc2c(s1)CCCC2	i	i	?	6.31µM	i	i
Cc1cccc(NC(=S)NC(C)(C)CC(C)(C)C)c1	-65	i	?	i	i	i
O=S(=O)(c1ccccc1)N1CCN(c2nc(-c3cccnc3)nc3ccccc23)CC1	i	i	i	i	?	i
O=C(NCc1cccnc1)c1ccc(-c2ccc(Cl)cc2)o1	i	nt	nt	nt	i	nt
SMILES	HCMV antiviral	VACV Venus inh	Marburg entry inh	Lassa entry inh	FMDV inh	Vaccinia mCherry
c1ccc(-c2ccc(-c3nc(-c4ccccn4)no3)cc2)cc1	-95	i	?	?	2.8µM	i
CC(=O)NC(c1ccco1)c1cc(F)c2cccnc2c1O (stereo not given)	-67	nt	nt	nt	i	nt
Fc1ccc(-n2ncc3c(Nc4cccc(Cl)c4)ncnc32)cc1	-66	i	nt	i	i	i
O=C(COC(=O)c1ccccc1Nc1ccc(SC(F)F)cc1)NC1CC1	-71	i	?	i	i	i
COc1cc2c(cc1OC)[C@@H]1O[C@](c3ccsc3)(C2)Oc2cc(C)n(Cc3ccccc3)c(=O)c21	nt	nt	i	nt	nt	nt
COc1cc(OC)cc(-c2cc3nc(C)c(CCC(=O)NCc4ccc(Cl)cc4)c(C)n3n2)c1	-61.5	i	4.47µM	?	12.6µM	i
Cc1nc2scc(-c3ccccc3)c2c(=O)n1N=C1C=CC(=O)C=C1	?	i	?	i	28µM	i
O=C(O)c1ccc(C(=O)C(=O)c2ccccc2)cc1	i	i	i	i	i	i
CCOC(=O)N1CCN(C(=O)c2ccc(NS(=O)(=O)c3ccc(C)cc3)cc2)CC1	-76	i	i	i	i	i
Cc1ccc(CN2CCCn3nc(C(=O)NCc4cc(C)ccc4C)cc3C2=O)cc1	i	?	nt	?	i	i

Source: PubChem BioAssay (National Center for Advancing Translational Sciences (NCATS))
